The text below walks through data of PubChem BioAssay AID485270 (The Scripps Research Institute Molecular Screening Center, 2010).

Screen size: about 330,000 compounds; about 5,800 (1.8%) were called active. The sample holds actives, similar compounds and a random draw of the others, so the mix is not that of the screen. No stated cut-off is given here; in the data, active means inhibition mostly above about 38% (no sharp cut-off); inactive means mostly below about 40%.

Chain of Orexin/Hypocretin receptor type 1 (Homo sapiens) (O43613 whole entry, looked up): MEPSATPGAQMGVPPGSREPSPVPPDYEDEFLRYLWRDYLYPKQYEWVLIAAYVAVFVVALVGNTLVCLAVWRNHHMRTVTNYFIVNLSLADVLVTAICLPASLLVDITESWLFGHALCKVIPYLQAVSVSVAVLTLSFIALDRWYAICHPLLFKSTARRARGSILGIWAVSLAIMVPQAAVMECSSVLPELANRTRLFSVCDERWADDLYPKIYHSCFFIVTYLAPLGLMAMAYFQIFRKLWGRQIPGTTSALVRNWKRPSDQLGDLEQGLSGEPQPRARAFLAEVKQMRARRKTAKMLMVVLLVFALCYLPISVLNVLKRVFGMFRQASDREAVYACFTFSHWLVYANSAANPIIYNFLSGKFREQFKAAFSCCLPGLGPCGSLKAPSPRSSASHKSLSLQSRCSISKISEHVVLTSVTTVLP

The assay has as its target Orexin/Hypocretin receptor type 1 (Homo sapiens) (UniProt O43613). The assay can be described thus: blocks the human orexin 1 receptor (AID 485270).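 Further: 0% = agonist challenge alone and 100% = reference antagonist.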 The following applies: OX1R-expressing cells, FRET antagonist read-out; at 6.6 µM; hits give high values.
The inhibition is the drop in the measured response relative to a control, in per cent. Take `O=c1[nH]c(CN2CC=C(c3ccccc3)CC2)nc2scc(-c3cccs3)c12`: the inhibition was 7.54% (inactive).

Consider `CNC(=O)Nc1ccc(C(O)(C(=O)OC)C(F)(F)F)cc1` (stereo not given), for which the inhibition is 1.75% (inactive).

For `O=C1N=c2ccccc2=C/C1=C\c1c(O)[nH]c(=S)[nH]c1=O`, the inhibition is 42.6% (inactive).

`COc1ccc2c(c1O)-c1cccc3c1[C@@H](C2)N(C)CC3`: the inhibition is 21.8% (inactive).

Regarding `O=C(N/N=C/c1c(O)n(Cc2ccccc2)c(=O)[nH]c1=O)c1ccccc1`, the inhibition is 20.1% (inactive).

In the case of `O=C(CSC1c2ccccc2-c2ccccc21)N/N=C/c1ccccc1`, the inhibition was 53.4% (inactive).

On to `O=C(N/N=C/c1c(O)n(C2CC2)c(=S)[nH]c1=O)c1ccccc1Cl`, for which the inhibition is 16.5% (inactive).

Consider `Cc1nc2ccc(N3CCN(C)CC3)cc2nc1C`, for which the inhibition is 36.4% (inactive).

Take `O=C(N/N=C/c1c(O)n(C2CC2)c(=S)[nH]c1=O)c1ccccc1`: the inhibition is 48.4% (active).

As for `CC(=O)Nc1ccc(C(=O)C(Cc2ccccc2)N(C)C)cc1` (stereo not given), the inhibition was 4.57% (inactive).

Regarding `COc1ccccc1N=Nc1c(O)[nH]c(=S)[nH]c1=O`, the inhibition was 55.9% (active).

In the case of `CCN(CC)c1ccc([N+](=O)[O-])c2cccnc12`, the inhibition was 28.8% (inactive).

For the molecule `CN(c1ccccc1)c1ccc([N+](=O)[O-])c2nonc12`, the inhibition is 73.5% (active).

Take `CN1CCN(c2cc(N3CCNCC3)ccc2[N+](=O)[O-])CC1`: the inhibition was 61% (active).

In the case of `CN1CCN(Cc2ccc(OC(F)(F)F)cc2)CC1`, the inhibition is 2.95% (inactive).

Turning to `O=C(Cc1ccccc1)N1CCN(C2CCCCCC2)CC1`, the inhibition is -3.88% (inactive).

With `COc1cccc(-c2nc3ccc(N4CCN(C)CC4)cc3[nH]2)c1`, the inhibition is 20.4% (inactive).

Consider `CCN1CCN(c2ccc([N+](=O)[O-])cc2C#N)CC1`, for which the inhibition is 30.8% (inactive).

Turning to `CCOCCc1c(O)[nH]c(=S)[nH]c1=O`, the inhibition is -2.14% (inactive).

Consider `Cc1cccc2c(CCN)c[nH]c12`, for which the inhibition was 13.2% (inactive).
